Shiga toxin inh = blocks Shiga toxin action in Vero cells. Vero cells, Shiga toxin protein synthesis inhibition reporter. inhibition, % at 38.7 µM. 9.2% of 290,000 active; in the data active = inhibition mostly above about 28%, no sharp cut-off; inactive = mostly below about 43%
AmpC inh detg = blocks E. coli AmpC beta-lactamase in detergent assay; P00811; AmpC hydrolysis of nitrocefin, absorbance 480 nm, 0.01% Triton; Potency, µM (titrated, usually from 114 µM), most hits filed as inhibitors; 0.041% of 370,000 active; note: nearly all actives have a fitted effect of over 25% in size
Target sequence (P00811 whole entry, looked up): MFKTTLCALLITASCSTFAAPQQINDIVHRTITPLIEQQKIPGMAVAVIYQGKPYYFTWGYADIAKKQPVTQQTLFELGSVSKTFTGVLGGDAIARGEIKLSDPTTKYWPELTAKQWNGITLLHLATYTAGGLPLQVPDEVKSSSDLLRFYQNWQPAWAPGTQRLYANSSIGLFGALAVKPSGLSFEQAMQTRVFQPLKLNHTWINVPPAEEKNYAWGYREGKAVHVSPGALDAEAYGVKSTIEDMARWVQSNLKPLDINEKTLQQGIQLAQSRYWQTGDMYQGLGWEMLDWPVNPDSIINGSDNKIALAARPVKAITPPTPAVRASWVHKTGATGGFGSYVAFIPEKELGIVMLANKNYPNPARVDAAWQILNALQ
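20 mM phosphate pH 7.0 + 0.01% (detergent screen) or 0.0001% Triton X-100; 5.3 nM AmpC reagent; cpd preinc 15 min RT; nitrocefin (800 uM stock) to start; A480 q20 s × 4 min; Activity was normalised to no-enzyme and no-compound control wells.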
CHX counter = counter-screen hit for Shiga toxin inhibitors, cycloheximide; cell reporter, cycloheximide protein synthesis inhibition counterscreen; max response, %; 12% of 300,000 active; AID 2314; in the data active = max response mostly above about 13%, no sharp cut-off; inactive = mostly below about 14%; note: read at 38.3 µM for the half of the compounds with a filed dose
AmpC no deterg = AmpC beta-lactamase inhibition without detergent | P00811 | AmpC nitrocefin hydrolysis, absorbance 480 nm, 0.0001% Triton | Potency, µM (highest dose often 57.1 µM), most hits filed as inhibitors | 0.52% of 330,000 active; note: nearly all actives have a fitted effect of over 20% in size
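20 mM phosphate pH 7.0 + 0.01% (detergent screen) or 0.0001% Triton X-100; 5.3 nM AmpC reagent; cpd preinc 15 min RT; nitrocefin (800 uM stock) to start; A480 q20 s × 4 min; Activity was normalised to no-enzyme and no-compound control wells.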
NS1 inh = influenza NS1 inhibition | Potency, µM (doses to about 46.1 µM) | 0.4% of 270,000 active | AID 2326; calls by dose curve; note: actives are rising curves; nearly all actives have a fitted effect of over 50% in size
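A cell-based growth assay was used: compounds that relieve NS1-induced slow growth of budding yeast raise OD600. Assay medium was yeast nitrogen base with ammonium sulphate and -URA supplement, pH 6.0, with 2% galactose.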
Large screens that a line does not name were inactive. Many of the other results were omitted from the sample, so hits are more common in it than they were. Unless noted, calls come from the whole dose curve; as a rule, active = well fitted curve in the direction sought with a large enough effect; inconclusive = small, poorly fitted or top-dose-only effect, or another doubt; inactive = no such curve, though single readings can be large; an effect the other way counts as inactive or inconclusive.

CCOC(=O)C(C(=O)NCc1cccc(OC)c1)c1ncc(C(F)(F)F)cc1Cl (stereo not drawn)	none
CC(=O)Nc1nnc(-c2ccc(Cl)s2)o1	AmpC no deterg 1.6µM
Cc1ccn2cc(CNS(=O)(=O)c3ccc(Cl)s3)nc2c1	AmpC inh detg inconclusive
Cc1ccccc1NC(=O)CCC(=O)N/N=C/c1ccncc1	AmpC inh detg inconclusive
COc1ccc(NC(=S)/N=C(\N)Nc2nc(C)c3ccccc3n2)cc1	CHX counter 14.4, NS1 inh inconclusive
CC(C)c1nn2c(=O)cc(COC(=O)c3cccc(NC(=O)CCc4ccccc4)c3)nc2s1	none (no result: Shiga toxin inh, CHX counter, AmpC no deterg, NS1 inh)
COc1cc(C(=O)OCCN2CCCCC2)ccc1O	none
COc1ccc(C2CC(c3ccccc3)Oc3ccc(OC)cc32)cc1 (stereo not drawn)	none (no result: AmpC inh detg, AmpC no deterg, NS1 inh)
NC(=S)N1CCCc2ccccc21	NS1 inh inconclusive
Nc1cccc(-c2nc3ccccc3s2)c1	Shiga toxin inh 69, CHX counter 31
Nc1nnnn1/N=C/c1ccc(O)cc1	none
COc1cccc(-c2nnc(SCc3cccnc3)o2)c1	Shiga toxin inh 97.7, CHX counter 66.9
O=C(NC1C2CC3CC(C2)CC1C3)C1CCCCC1 (stereo not drawn)	none
COc1cc(CNc2ccc3c(c2)CCC3)cc(OC)c1O	Shiga toxin inh 63, CHX counter 30
CCc1nnc(SCC(=O)N2CCCc3ccccc32)nc1CC	AmpC inh detg inconclusive
CN(C)S(=O)(=O)c1cccc(-c2nnc(-c3ccccc3)o2)c1	Shiga toxin inh 73, CHX counter 44
CCOC(=O)N/N=C/c1cn(Cc2ccc(Cl)cc2)c2ccccc12	AmpC inh detg inconclusive
COc1cc(C(=O)N[C@@H](Cc2c[nH]c3ccccc23)C(=O)O)cc(OC)c1OC	Shiga toxin inh 66.5, CHX counter 34.6
COc1ccc(S(=O)(=O)N(C)CC(=O)N2CCN(Cc3ccccc3)CC2)cc1C	none
COc1cc2c(cc1OC)C(C)N(C(=O)c1ccc(Br)o1)CC2 (stereo not drawn)	none
COc1ccccc1C(=O)NC(=O)CSc1nnc(N)s1	none (no result: Shiga toxin inh, CHX counter, NS1 inh)
CCN(CC(=O)Nc1cccc(OC)c1)C(=O)c1ccc(C)s1	none
O=C(NCC1CC1)NC(=O)c1c(F)cccc1Cl	CHX counter 15
COc1cc(OC)c(OC)cc1CNC(=O)CCN1C(=O)c2cccc([N+](=O)[O-])c2C1=O	none
N#Cc1cnc(SCCc2ccccc2)nc1N	Shiga toxin inh 39, CHX counter 24
CC(C)C[C@@H](CSc1ccccc1)N1CCN(CCc2ccccc2)CCC1=O	Shiga toxin inh 30, CHX counter 18
CCOCCCn1c(SCC(=O)Nc2cc(C)ccc2C)nc2c(oc3ccccc32)c1=O	none (no result: Shiga toxin inh, CHX counter, AmpC no deterg, NS1 inh)
O=C(NCc1ccco1)c1ccc(OCC2CCCO2)cc1 (stereo not drawn)	CHX counter 20
Cn1ncc2c(Nc3ccc4ccccc4c3)ncnc21	Shiga toxin inh 81, CHX counter 33
c1ccc(-c2csc(N3CCSCC3)n2)cc1	Shiga toxin inh 90, AmpC inh detg inconclusive, CHX counter 44 (no result: NS1 inh)
CC(C)(C)C1CCC(C(=O)Nc2ccc(N3CCOCC3)cc2N2CCOCC2)CC1 (stereo not drawn)	none (no result: Shiga toxin inh, CHX counter, NS1 inh)
CCOC(=O)Cn1nc(-c2ccc(Cl)cc2)cc1N	Shiga toxin inh 92, CHX counter 38
CCC(=O)Nc1ccccc1C(=O)OCC(=O)c1ccc2ccccc2c1	none
CN(C)c1ccc(NC(=O)c2ccc(Cn3cc([N+](=O)[O-])cn3)cc2)cc1	Shiga toxin inh 108.1, CHX counter 50.3 (no result: NS1 inh)
CC1=CC(C)(C)N2C(=O)C(=Nc3ccc(O)cc3)c3cccc1c32	Shiga toxin inh 46
CC(C)(C)c1ccc(C(=O)NCCc2ccccc2)cc1	Shiga toxin inh 52.7, CHX counter 45.7
CCCCc1ccc(Nc2nc(CCC)cc(=O)[nH]2)cc1	none
CCOc1ccc(C(=O)N/N=C/c2cccc3cccnc23)cc1	CHX counter 35
Cc1nc(-c2ccccc2)sc1-c1ccnn1C	Shiga toxin inh 81, CHX counter 35 (no result: NS1 inh)
Cc1cc(C)c2nc(C)cc(Nc3cccc(C(=O)O)c3)c2c1	none (no result: Shiga toxin inh, CHX counter, AmpC no deterg, NS1 inh)
COc1ccc(C(=O)CC(=O)c2ccccc2O)cc1	AmpC inh detg inconclusive, CHX counter 39 (no result: Shiga toxin inh)
COc1ccc(-c2noc(CN(C)C3CCOCC3)n2)cc1	none
CCOc1ccc(-n2cc(-c3ccccc3)c3c(NCc4ccc(F)cc4)ncnc32)cc1	none (no result: Shiga toxin inh, CHX counter, AmpC no deterg, NS1 inh)
O=C(Cc1ccccc1)Nc1nnc2n1CCS2	none (no result: Shiga toxin inh, CHX counter, AmpC no deterg, NS1 inh)
CC1=C(C(=O)Nc2cccc(C(=O)NCc3ccccc3C)c2)SCCO1	none
CCC(=O)N1CCc2cc(Br)cc(S(=O)(=O)N3CCN(c4ccc(C)cc4)C(C)C3)c21 (stereo not drawn)	none (no result: Shiga toxin inh, CHX counter, AmpC no deterg, NS1 inh)
Cc1ccc(C(=O)Nc2ccccc2C(=O)OCc2cc(=O)n3nc(C4CC4)sc3n2)cc1	none (no result: Shiga toxin inh, CHX counter, AmpC no deterg, NS1 inh)
COCCn1c(C)cc(C(=O)CSc2nc(C)c(C)c(C)n2)c1C	none (no result: NS1 inh)
O=[N+]([O-])c1ccc(CN2CCN(c3ccccc3)CC2)o1	none (no result: Shiga toxin inh)
O=C(/C=C/c1cccc(O)c1)c1ccc(N2CCOCC2)cc1	Shiga toxin inh 102, CHX counter 38
CC(=O)Nc1ccccc1C(=O)OCC(=O)c1ccc2ccccc2c1	Shiga toxin inh 76, CHX counter 28, NS1 inh inconclusive
CCCCCC1CC(CC(=O)Nc2ccc([N+](=O)[O-])cc2)C(=O)O1 (stereo not drawn)	none
O=C(c1ccccc1)c1ccc(C(=O)N2CCOCC2)cc1	none
CCOC(=O)N1CCN(C(=O)c2nc3ccccc3s2)CC1	Shiga toxin inh 73, CHX counter 34
O=C(O)c1nc2ccccc2nc1C(=O)O	Shiga toxin inh 80.9, CHX counter 46.0
CNC(=O)COC(=O)/C=C/c1nc2ccccc2s1	AmpC inh detg inconclusive (no result: NS1 inh)
CCN(CC)CCCNC(=O)c1ccc(CS(=O)(=O)c2ccccc2OC)o1	none
O=C1CCCc2c1sc1nc3n(c(=O)c21)CCCCC3	none
Cc1ccccc1OCc1nnc2c3cnn(C)c3ncn12	CHX counter 39
COc1ccccc1CCNC(=O)CCc1c(C)c2cc3c(C)coc3cc2oc1=O	none (no result: Shiga toxin inh, CHX counter, AmpC no deterg, NS1 inh)
COc1ccc(-c2nc(Cc3ccc(Cl)cc3)no2)cc1OC	none
CCOC(=O)c1c(C)[nH]c(C)c1S(=O)(=O)N1CCC(C(=O)Nc2ccc(F)cc2F)CC1	none (no result: Shiga toxin inh, CHX counter, AmpC no deterg, NS1 inh)
C[C@H](NC(=O)/C(C#N)=C/c1ccc(O)c(O)c1)c1ccccc1	none (no result: Shiga toxin inh, AmpC inh detg, CHX counter, AmpC no deterg)
CC1=C(C#N)C(c2cccnc2)C2=C(CC(c3ccc(Cl)cc3)CC2=O)N1 (stereo not drawn)	none
O=C(Nc1cnn(Cc2c(Cl)cccc2Cl)c1)c1ccc([N+](=O)[O-])cc1	Shiga toxin inh 86.9, CHX counter 53.4
